PubChem BioAssay AID720706 (Broad Institute, 2013)
Hit rate of the full screen: of about 350,000 compounds, about 5,500 (1.6%) were called active.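 The calls were made as follows: active = significant combined selectivity score with lowered wild-type GFP, culture density cut under 30%, mutant RFP and density less affected; inactive = any of these conditions unmet.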 Only a selection was taken, and actives are over-represented in it overall.

assay: reduced GFP signal of wild-type E. coli, primary screen, bacterial rRNA inhibitor project, GFP/RFP fluorescence, OD600, single point (AID 720706); settings: E. coli WT GFP vs humanized-ribosome RFP mutants, 24 h; GFP signal change (wild-type ribosome): stronger effect = lower value, DMSO median 0, no signal -100; OD600 change: measured here: OD600 growth, DMSO median 0, no signal -100; RFP signal change: measured here: RFP humanized mutant strains, DMSO median 0, no signal -100, concentration not given here

Compound	GFP signal change (wild-type ribosome)	OD600 change	RFP signal change
O=C(COC(=O)CCCSc1nc2ccccc2[nH]1)Nc1ccc(Oc2ccccc2)cc1	-34.8% (inactive)	-55%	0.945%
O=C(NCCc1ccccc1)c1c[nH]c2ccc(F)cc2c1=O	-31.8% (active)	-19.6%	-3.4%
C[C@@H]1CN([C@@H](C)CO)C(=O)Cc2cc(NC(=O)Nc3ccc(C(F)(F)F)cc3)ccc2O[C@H]1CN(C)Cc1ccc(C(=O)O)cc1	-4.09% (inactive)	-39.2%	-9.85%
O=C(Cc1ccccc1)N1N=C(c2ccncc2)CC1(O)C(F)(F)F (stereo not given)	7.85% (inactive)	-1.11%	2.05%
CC(=O)N1N=C(c2ccncc2)OC1(Cc1ccccc1)Cc1ccccc1	-37.5% (active)	-22%	-2.93%
Cc1nc(-c2ccc([N+](=O)[O-])cc2)c(-c2ccccc2)o1	-32% (active)	-14.4%	13.4%
CCn1c2ccccc2c2cc(NC(=O)COC(=O)c3cc(S(=O)(=O)N4CCCCC4)ccc3Cl)ccc21	10.5% (inactive)	8.82%	4.22%
CCCNC(=O)N(C)C[C@@H]1Oc2ncc(C#CCc3ccccc3)cc2C(=O)N([C@@H](C)CO)C[C@H]1C	2.5% (inactive)	-2.83%	-0.346%
CC(C)NC(=O)N[C@@H]1CC[C@H](CC(=O)NC2Cc3ccccc3C2)O[C@H]1CO	1.59% (inactive)	0.47%	-1.63%
O=C(NNC(=O)C1C2CCC(C2)C1C(=O)O)c1ccc(Cl)cc1 (stereo not given)	1.61% (inactive)	3.63%	-0.52%
CCC(C)CN1C(=O)CN(S(C)(=O)=O)CC1(C)C(=O)Nc1ccc2c(c1)OCCO2 (stereo not given)	11.4% (inactive)	6.25%	0.462%
Cc1cccc(NC(=O)CCn2c(=O)oc3ccccc32)c1	3.5% (inactive)	2.74%	-1.45%
O=C(OCC(=O)c1cccs1)c1ccc([N+](=O)[O-])o1	9.6% (inactive)	5.51%	1.76%
CC(=O)N1[C@@H]2c3ccc(-c4ccccc4)c(=O)n3C[C@@H]2[C@@H](CO)[C@@H]1C(=O)NCc1ccccc1F	1.92% (inactive)	0.235%	0.825%
C[C@@H]1CN([C@@H](C)CO)S(=O)(=O)c2ccc(C#Cc3cccnc3)cc2O[C@@H]1CN(C)C	11% (inactive)	15.5%	0.337%
Cc1nc2ccc(NC(=O)C3CCCCC3)cc2s1	-1.32% (inactive)	-0.83%	-0.607%
O=C(NC1CCC1)[C@@H]1[C@@H](CO)[C@@H]2Cn3c(ccc(/C=C/c4ccccc4)c3=O)[C@@H]2N1Cc1ccncc1	-9.73% (inactive)	-7.87%	7.36%
CO[C@H]1CN(C)C(=O)c2ccc(NC(=O)C3CC3)cc2OC[C@H](C)N(C(=O)CN2CCOCC2)C[C@@H]1C	2.07% (inactive)	1.32%	-3.59%
O=C(CC1CC1)N1[C@@H](CO)[C@H](c2ccccc2)C12CN(Cc1cccnc1)C2	1.16% (inactive)	-2.09%	1.37%
O=C(NCC[C@@H]1CC[C@@H](NC(=O)C2CCCC2)[C@H](CO)O1)c1cnccn1	3.79% (inactive)	7.83%	-1.44%
Cc1ccnc(NC(=O)CNC(=O)c2ccccc2)c1	0.565% (inactive)	1.47%	0.604%
C[C@H](CO)N1C[C@H](C)[C@H](CN(C)C(=O)Nc2cccc3ccccc23)OCCCC[C@H](C)Oc2ccc(NC(=O)Nc3ccc4c(c3)OCO4)cc2C1=O	2.1% (inactive)	5.33%	-1.79%
O=C(C1CCCCC1)N1CC(=O)N2[C@H](CO)[C@H](c3ccc(-c4ccccc4F)cc3)[C@H]2C1	-9.7% (inactive)	-39.9%	0.225%
COc1ccc2c3c([nH]c2c1)[C@@H](CO)N(C(=O)c1ccccc1)CC31CCN(C(=O)Nc2cccc(F)c2)CC1	-4.87% (inactive)	-13.4%	1.11%
COc1cccc(/C=C/C(=O)Nc2ccc3c(c2)OCCO3)c1	-29.5% (active)	-2.39%	4.27%
Cc1noc(C)c1S(=O)(=O)N(C)C[C@H]1OCCCC[C@H](C)Oc2ccc(NC(=O)c3ccccc3)cc2C(=O)N([C@@H](C)CO)C[C@H]1C	-1% (inactive)	-0.308%	2.4%
CC(C)NC(=O)N(C)C[C@H]1Oc2ncc(C#CC3(O)CCCC3)cc2C(=O)N([C@H](C)CO)C[C@@H]1C	2.98% (inactive)	9.89%	0.31%
C[C@@H]1CCCCO[C@H](CN(C)S(=O)(=O)c2ccc(Cl)cc2)[C@H](C)CN([C@@H](C)CO)C(=O)c2cc(NS(=O)(=O)c3cn(C)cn3)ccc2O1	-4.15% (inactive)	-10.5%	3.24%
C[C@@H]1CN([C@@H](C)CO)C(=O)c2cc(NC(=O)CCCN(C)C)ccc2O[C@@H](C)CCCCO[C@H]1CN(C)C(=O)Nc1cccc2ccccc12	-3.48% (inactive)	-7.41%	4.52%
COc1ccc(C(=O)C2CCCN(Cc3ccc4nonc4c3)C2)c(C)c1 (stereo not given)	-32.5% (active)	-18.1%	-4.26%
